Among the data in PubChem BioAssay (Tox21) are Potency values, retold here.

Experiment [1] in a line: Nuclear factor erythroid 2-related factor 2/antioxidant responsive element (Nrf2/ARE) small molecule agonists: qHTS cell viability counter screen in human keratinocytes (AID 1919968; active means well fitted curve in the direction sought with a large enough effect in the repeat runs; an effect the other way counts as inactive or inconclusive; further: nearly all actives have a fitted effect of over 55% in size). Put shortly:
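CellTiter-Fluor fluorescence, read 1 h after reagent, gave viability in the same wells as the ARE-luciferase assay. KeratinoSens cells (1,500/well) had 23 h compound exposure at 37 C/5% CO2 following 5 h plating.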
(In general: Quantitative high-throughput screening tests each substance at several concentrations.)

Experiment [2] can be described thus: Nuclear factor erythroid 2-related factor 2/antioxidant responsive element (Nrf2/ARE) small molecule agonists: luciferase reporter gene qHTS assay in human keratinocytes (AID 1919969; further: nearly all actives have a fitted effect of over 35% in size). (In a reporter assay the amount or activity of a reporter protein is the signal.)
The target of experiment [3] is Gonadotropin-releasing hormone receptor (Homo sapiens) (UniProt P30968). Description: Human gonadotropin-releasing hormone receptor (GnRHR) small molecule agonists, calcium flux assay in GnRHR-HEK293 cells (AID 1920063). Further: nearly all actives have a fitted effect of over 35% in size. In short, it runs like this:
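Agonist mode: compounds at 15 concentrations, in triplicate, went onto calcium dye-loaded GnRHR-HEK293 cells. Intracellular calcium was then followed as 480/540 nm fluorescence at 1 s intervals over 3 min.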

In experiment [4] the target is KiSS-1 receptor (Homo sapiens) (UniProt Q969F8). Description: Human kisspeptin (KISS1R) small molecule agonists, calcium flux assay in KISS1R-HEK293 cells (AID 1920064; active means well fitted curve in the direction sought with a large enough effect in the repeat runs; an effect the other way counts as inactive or inconclusive). In short, it runs like this: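 Agonist mode: intracellular calcium rise tracked at 1 s intervals over 3 min (480/540 nm) immediately after compound addition to dye-loaded KISS1R-HEK293 stable cells. Each compound tested at 15 concentrations in triplicate.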
Chain of KiSS-1 receptor (Homo sapiens) (Q969F8 whole entry, looked up): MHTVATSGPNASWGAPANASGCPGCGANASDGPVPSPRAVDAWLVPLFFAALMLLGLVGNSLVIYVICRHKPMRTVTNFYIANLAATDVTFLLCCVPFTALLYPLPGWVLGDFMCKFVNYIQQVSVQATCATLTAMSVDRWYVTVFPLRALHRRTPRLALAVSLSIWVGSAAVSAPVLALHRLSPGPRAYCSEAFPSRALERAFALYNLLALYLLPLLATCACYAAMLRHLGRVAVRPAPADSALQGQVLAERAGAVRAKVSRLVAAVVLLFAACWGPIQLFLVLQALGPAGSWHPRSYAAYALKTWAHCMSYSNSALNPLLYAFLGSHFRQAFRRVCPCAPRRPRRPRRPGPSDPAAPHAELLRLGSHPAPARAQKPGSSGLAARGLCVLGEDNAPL
In general terms: Calcium assays in cells follow changes in intracellular calcium, usually with a dye or a luminescent sensor.

Experiment [5] can be described thus: G protein-coupled receptor (GPCR) small molecule agonists, calcium flux assay: HEK293 wild type cell line counter screen (AID 1920065). Put shortly:
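Calcium flux counter screen: compound added in agonist mode at 15 concentrations in triplicate to dye-loaded parental HEK293 cells. Fluorescence (480/540) read kinetically for 3 min; ATP served as positive control.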

The nature of experiment [6]: p53 small molecule agonists, cell-based qHTS assay with rat liver microsomes (AID 1963578). In short, it runs like this:
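Fluorescence from a beta-lactamase reporter under a p53 response element was measured after cells had been incubated 16 h at 37 C with test compound and rat liver microsomes plus NADPH (0.5 mg/mL final each).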

Experiment [7] in a line: p53 small molecule agonists, cell-based qHTS assay with human liver microsomes: qHTS cell viability counter screen (AID 1963579). Further: nearly all actives have a fitted effect of over 45% in size. Further: potency means the concentration at half of the fitted maximal effect. Put shortly:
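Seed p53RE-bla cells at 4,000 per well; incubate 5 h at 37 C; add compound, human liver microsomes and NADPH; incubate 16 h at 37 C; add CellTiter-Glo; after 30 min at room temperature, read luminescence.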

Experiment [8] in a line: p53 small molecule agonists, cell-based qHTS assay: qHTS cell viability counter screen (AID 1963581). Further: nearly all actives have a fitted effect of over 45% in size. Put shortly:
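Counter screen read by CellTiter-Glo luminescence (ATP content, 30 min at room temperature), run in the same wells as the beta-lactamase reporter read. HCT-116 p53RE-bla cells saw compounds for 16 h at 37 C.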

Experiment [9] in a line: p53 small molecule agonists, cell-based qHTS assay (AID 1963582; active means well fitted activation curve with a large enough effect in the signal ratio in the repeat runs, not every such curve was filed as active; the % refers to the signal ratio). In short, it runs like this:
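Read-out is beta-lactamase FRET fluorescence after 2 h at room temperature with LiveBLAzer B/G substrate. p53 response element-bla cells were treated 16 h at 37 C with compounds in DMSO, added 5 h after seeding.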

The target in experiment [10] is Muscarinic acetylcholine receptor M1 (Homo sapiens) (UniProt P11229). Description: Cholinergic receptor muscarinic 1 (CHRM1) small molecule antagonists, cell-based qHTS assay (AID 1963588). Further: nearly all actives have a fitted effect of over 40% in size. Put shortly:
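Compounds were tested at 15 concentrations in three independent runs. Dye-loaded CHRM1-CHO cells were exposed 5 min at room temperature before stimulation by acetylcholine added at 50nM. Intracellular calcium was read kinetically on FDSS for 3 min.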

Experiment [11] has the same target. In words: Cholinergic receptor muscarinic 1 (CHRM1) small molecule agonists, cell-based qHTS assay (AID 1963589). Further: nearly all actives have a fitted effect of over 35% in size. In short, it runs like this: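 Agonist-mode calcium-flux screen: compounds at 15 concentrations, three independent runs, were pin-transferred onto dye-loaded human CHRM1-CHO cells. Fluorescence was then recorded kinetically every second over minutes.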

Experiment [12] can be described thus: cAMP Responsive Elements (CRE) small molecule agonists, cell-based qHTS assay (AID 1963590). In short, it runs like this: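 Agonist mode: compound added to CRE-bla HEK 293T cells (2,000/well, 18 h after plating) for 3 h at 37 C/5% CO2. Reporter activity detected via FRET beta-lactamase substrate, 2 h room-temperature loading.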
A short description of experiment [13]: cAMP Responsive Elements (CRE) small molecule antagonists, cell-based qHTS assay (AID 1963591; active means well fitted inhibition curve with a large enough effect in the signal ratio in the repeat runs, not every such curve was filed as active; the % refers to the signal ratio). In short, it runs like this: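 Antagonist mode: compounds are added alongside the adenylyl cyclase activator NKH477 (0.25 uM final) to CRE-bla HEK293T cells for 3 h. LiveBLAzer FRET substrate, 2 h at room temperature, reports bla expression.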
The target in experiment [14] is Beta-2 adrenergic receptor (Homo sapiens) (UniProt P07550). Description: Adrenergic beta2 receptor (ADRB2) small molecule antagonists, cell-based qHTS assay (AID 1963592). Further: series mostly up to about 92 µM; nearly all actives have a fitted effect of over 50% in size. Put shortly:
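Assay format: CHO-ADRB2 cells, 18-20hr seeding at 37C/5% CO2, then compound plus 1nM isoproterenol agonist mix for 0.5hr RT. Homogeneous time-resolved fluorescence cAMP detection after 1hr, expressed as 665/615 nm ratio.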

Experiment [15] concerns the target D(2) dopamine receptor (Homo sapiens) (UniProt P14416). Description: Dopamine D2 receptor (DRD2) small molecule agonists, cell-based qHTS assay (AID 1963594). Further: nearly all actives have a fitted effect of over 35% in size. In short, it runs like this:
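HEK293 cells stably expressing human DRD2, pre-treated with PDE inhibitor Ro20-1724 (0.1 mM final) and compound 10 min at room temperature, then stimulated with NKH477 (200nM […]) for 30 min. cAMP read by HTRF (665/620 nm).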

For experiment [16] the target is unchanged. In words: Dopamine D2 receptor (DRD2) small molecule antagonists, cell-based qHTS assay (AID 1963595; active means well fitted inhibition curve with a large enough effect in the signal ratio in the repeat runs, with a control signal flat; the % refers to the signal ratio). In short, it runs like this: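 HTRF cAMP read-out at 665 and 620 nm emission (340 nm excitation). Antagonist mode: compounds were tested against 12 nM quinpirole in DRD2-HEK293 cells, with 200 nM NKH477 raising cAMP and 0.1 mM Ro20-1724 blocking its breakdown.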

A short description of experiment [17]: p53 small molecule agonists, cell-based qHTS assay with rat liver microsomes: qHTS cell viability counter screen (AID 1963580). Further: nearly all actives have a fitted effect of over 45% in size. In short, it runs like this: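 Cytotoxicity counter screen: intracellular ATP measured by CellTiter-Glo luminescence in the same wells as the beta-lactamase reporter read, on HCT-116 p53RE-bla cells exposed 16 h at 37 C to compounds with rat liver microsomes and NADPH, each 0.5 mg/mL final.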

Experiment [18] deals with 5-hydroxytryptamine receptor 2A (Homo sapiens) (UniProt P28223). Description: 5-hydroxytryptamine receptor 2A (HTR2A) small molecule agonists, cell-based qHTS assay (AID 1963587). Further: nearly all actives have a fitted effect of over 30% in size. Put shortly:
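CHO cells stably expressing human HTR2A, plated 18 h, loaded with calcium dye 1 h at 37 C. Agonist mode: compounds added and intracellular calcium fluorescence recorded kinetically for 2 min at 1 sec intervals.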

In experiment [19] the target is Beta-2 adrenergic receptor (Homo sapiens) (UniProt P07550). Description: Adrenergic beta2 receptor (ADRB2) small molecule agonists, cell-based qHTS assay (AID 1963593).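 Further: CHO cells stably overexpressing human ADRB2.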 Put shortly: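 CHO cells stably over-expressing ADRB2 were plated overnight at 37C, then dosed with compounds plus a stimulation mix containing 100uM IBMX and 25uM Ro-20-1724 for 0.5hr at room temperature. cAMP was measured by HTRF competition, 1hr.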
Chain of Beta-2 adrenergic receptor (Homo sapiens) (P07550 whole entry, looked up): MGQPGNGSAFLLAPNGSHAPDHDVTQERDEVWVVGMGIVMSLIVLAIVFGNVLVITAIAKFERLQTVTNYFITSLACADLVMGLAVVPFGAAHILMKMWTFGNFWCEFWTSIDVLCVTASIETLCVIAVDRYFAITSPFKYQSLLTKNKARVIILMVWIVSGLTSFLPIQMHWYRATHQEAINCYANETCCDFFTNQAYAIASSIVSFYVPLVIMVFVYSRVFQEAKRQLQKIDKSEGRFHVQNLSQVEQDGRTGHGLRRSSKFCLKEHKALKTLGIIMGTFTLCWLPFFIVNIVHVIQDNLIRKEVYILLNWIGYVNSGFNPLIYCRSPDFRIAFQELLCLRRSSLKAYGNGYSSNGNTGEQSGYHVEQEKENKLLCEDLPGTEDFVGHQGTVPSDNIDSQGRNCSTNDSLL

Experiment [20] concerns the target 5-hydroxytryptamine receptor 2A (Homo sapiens) (UniProt P28223). In words: 5-hydroxytryptamine receptor 2A (HTR2A) small molecule antagonists, cell-based qHTS assay (AID 1963586). Further: nearly all actives have a fitted effect of over 45% in size. In short, it runs like this:
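CHO cells stably expressing human HTR2A were plated for 18 h at 37 C, then loaded with calcium dye for 1 h. Compounds were preincubated 5 min at room temperature before DOI (4 nM solution) was added. Kinetic fluorescence was read for 3 min.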

Inconclusive results are not listed. Activity calls are given as the source filed them. Unless noted, the call rests on the fitted dose curve.

Chain of Muscarinic acetylcholine receptor M1 (Homo sapiens) (P11229 whole entry, looked up): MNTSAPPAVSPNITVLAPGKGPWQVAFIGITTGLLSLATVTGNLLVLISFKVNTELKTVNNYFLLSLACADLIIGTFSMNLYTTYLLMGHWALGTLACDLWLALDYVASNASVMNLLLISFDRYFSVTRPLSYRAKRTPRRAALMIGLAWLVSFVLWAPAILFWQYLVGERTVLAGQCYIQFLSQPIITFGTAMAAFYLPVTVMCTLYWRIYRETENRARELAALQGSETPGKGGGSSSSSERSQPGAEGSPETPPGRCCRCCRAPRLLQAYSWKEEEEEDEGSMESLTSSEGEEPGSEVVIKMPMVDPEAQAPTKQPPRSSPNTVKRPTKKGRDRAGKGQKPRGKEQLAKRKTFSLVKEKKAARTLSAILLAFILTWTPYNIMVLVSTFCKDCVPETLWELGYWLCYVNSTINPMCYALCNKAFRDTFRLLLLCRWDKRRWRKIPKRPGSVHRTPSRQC
Chain of D(2) dopamine receptor (Homo sapiens) (P14416 whole entry, looked up): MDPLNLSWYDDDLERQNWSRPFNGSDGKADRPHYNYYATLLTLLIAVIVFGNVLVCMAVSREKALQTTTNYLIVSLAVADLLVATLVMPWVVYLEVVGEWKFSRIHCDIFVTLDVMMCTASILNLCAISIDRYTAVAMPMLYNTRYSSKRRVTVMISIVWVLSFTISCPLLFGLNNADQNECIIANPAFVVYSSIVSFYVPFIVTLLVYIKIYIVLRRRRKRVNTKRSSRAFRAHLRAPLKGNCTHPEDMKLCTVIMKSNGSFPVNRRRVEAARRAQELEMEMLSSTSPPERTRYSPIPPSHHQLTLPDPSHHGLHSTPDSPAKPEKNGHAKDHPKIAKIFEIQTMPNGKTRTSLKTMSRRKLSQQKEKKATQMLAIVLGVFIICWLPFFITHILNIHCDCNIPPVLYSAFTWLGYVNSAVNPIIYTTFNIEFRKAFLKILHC
Chain of 5-hydroxytryptamine receptor 2A (Homo sapiens) (P28223 whole entry, looked up): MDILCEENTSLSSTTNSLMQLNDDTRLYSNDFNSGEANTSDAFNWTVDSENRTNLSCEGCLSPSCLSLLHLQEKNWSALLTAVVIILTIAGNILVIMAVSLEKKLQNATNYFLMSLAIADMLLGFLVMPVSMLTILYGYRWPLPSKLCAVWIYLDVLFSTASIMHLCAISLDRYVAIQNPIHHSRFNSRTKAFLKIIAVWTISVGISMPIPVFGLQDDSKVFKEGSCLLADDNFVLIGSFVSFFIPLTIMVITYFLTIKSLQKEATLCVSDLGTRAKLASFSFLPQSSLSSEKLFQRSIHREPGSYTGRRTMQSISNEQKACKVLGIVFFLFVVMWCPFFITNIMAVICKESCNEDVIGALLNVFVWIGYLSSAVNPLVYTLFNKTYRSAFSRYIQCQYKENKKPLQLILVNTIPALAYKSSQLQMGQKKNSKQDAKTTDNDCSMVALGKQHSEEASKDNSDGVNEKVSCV
Chain of Gonadotropin-releasing hormone receptor (Homo sapiens) (P30968 whole entry, looked up): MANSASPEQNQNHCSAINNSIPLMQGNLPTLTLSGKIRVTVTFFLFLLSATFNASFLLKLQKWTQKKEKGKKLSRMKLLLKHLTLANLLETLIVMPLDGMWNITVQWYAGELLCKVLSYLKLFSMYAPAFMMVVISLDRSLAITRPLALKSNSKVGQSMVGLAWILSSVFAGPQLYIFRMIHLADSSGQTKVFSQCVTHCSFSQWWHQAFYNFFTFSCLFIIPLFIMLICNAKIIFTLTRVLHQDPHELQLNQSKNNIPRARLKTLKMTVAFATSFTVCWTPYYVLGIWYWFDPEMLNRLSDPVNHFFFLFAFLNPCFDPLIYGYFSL

Consider `COC(=O)c1ccccc1S(=O)(=O)NC(=O)N(C)c1nc(C)nc(OC)n1`, for which the Potency result in experiment [1], in experiment [2], in experiment [3], in [4], in [5] and in experiment [6] was “inactive” each time. For the same compound, the Potency entry in experiment [7], in experiment [8], in experiment [9], in experiment [10], in experiment [11] and in experiment [12] was “inactive” in each case. Also, the Potency result in [13], in [14], in experiment [15] and in experiment [16] was “inactive” throughout.

As for `CNC(=O)Oc1cccc(N=CN(C)C)c1`, the Potency result in [1], in [2], in experiment [3], in [4], in experiment [5] and in [7] was “inactive” throughout. Also, the Potency entry in experiment [17], in experiment [8], in experiment [9], in experiment [18], in [10] and in experiment [11] was “inactive” in each case. For the same compound, the Potency entry in [12], in experiment [13], in [14], in [19], in [15] and in experiment [16] was “inactive” each time.

Take `C=CCOC(=O)C(C)(C)OC(=O)c1cc(-n2c(=O)cc(C(F)(F)F)n(C)c2=O)ccc1Cl`: the Potency result in experiment [1], in experiment [2], in [3], in experiment [4], in experiment [5] and in [6] was “inactive” in each case. Also, the Potency result in experiment [7], in experiment [17], in [9], in [20], in experiment [18] and in [10] was “inactive” each time. Moreover, the Potency result in experiment [11], in [12], in experiment [14], in experiment [19], in [15] and in experiment [16] was “inactive” in each case.

On to `C=CCC1(C(C)CC)C(=O)NC(=O)NC1=O` (stereo unspecified), for which the Potency entry in experiment [1], in experiment [2], in experiment [3], in experiment [4], in experiment [5] and in experiment [6] was “inactive” in each case. Further, the Potency result in [17], in [8], in [9], in experiment [20], in experiment [18] and in experiment [10] was “inactive” each time. For the same compound, the Potency result in experiment [11], in experiment [12], in experiment [14], in [15] and in experiment [16] was “inactive” throughout.

Take `O=C(CCl)NCO`: the Potency result in experiment [1], in [2], in experiment [3], in experiment [4], in experiment [5] and in [6] was “inactive” in each case. The Potency entry in experiment [17], in experiment [8], in experiment [9], in [20], in experiment [18] and in experiment [10] was “inactive” throughout. The Potency result in experiment [11], in [12], in [14], in [15] and in [16] was “inactive” each time.

For the compound `NC(=O)C(Cl)(Cl)Cl`, the Potency entry in experiment [1], in experiment [2], in experiment [3], in experiment [4], in experiment [5] and in experiment [7] was “inactive” throughout. The Potency entry in [17], in experiment [8], in experiment [20], in [18], in experiment [10] and in experiment [11] was “inactive” in each case. In addition, the Potency entry in experiment [12], in [13], in [14], in experiment [19], in experiment [15] and in [16] was “inactive” each time.

Take `CCOP(=S)(OCC)Oc1ccc(Cl)cc1Cl`: the Potency result in [1], in experiment [2], in experiment [3], in [4], in experiment [5] and in [17] was “inactive” in each case. For the same compound, the Potency result in experiment [8], in experiment [9], in experiment [20], in experiment [10], in experiment [11] and in [12] was “inactive” in each case. Moreover, the Potency result in experiment [13], in experiment [19], in [15] and in [16] was “inactive” each time. The Potency in experiment [7] was 45.8 µM (active).
